Assay results reported in PubChem BioAssay AID1224860 (National Center for Advancing Translational Sciences (NCATS), 2016).
Records with an inconclusive call do not appear. A call without a number means that no potency is given here. Active and inactive are the calls of the source. Calls follow the shape of the dose curve; as a rule, active = well fitted cell-killing curve with a large enough effect; inconclusive = small, poorly fitted or top-dose-only effect; inactive = flat fitted curve, though single readings scatter.

assay: Compound cytotoxicity measured by an ATP content assay as a counter-screen for lead compounds in human iPSC derived neural progenitor cells (hNPCs); settings: human iPSC-derived NPC viability, ATP luminescence; series mostly up to 46.1 µM
Summary of the method: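 hNPCs (human iPSC-derived) seeded 16–20 h, then exposed to compound for 6, 24 or 72 h at 37 C. ATP-content luminescence read after 10 min at room temperature; cytotoxicity expressed as percent inhibition of viability.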

Question: With `COc1ccc(-c2cc(=S)ss2)cc1` as the molecule, how does the Potency read?
Answer: inactive

Question: With `O=C(Nc1ncc([N+](=O)[O-])s1)c1cccs1` as the molecule, how does the Potency read?
Answer: inactive

Question: With `O=C(O)CCC(=O)c1ccc(-c2ccccc2)cc1` as the molecule, how does the Potency read?
Answer: inactive

Question: Which Potency does the source give for `CC(=C(CCOC(=O)C(C)C)SSC(CCOC(=O)C(C)C)=C(C)N(C=O)Cc1cnc(C)nc1N)N(C=O)Cc1cnc(C)nc1N` here?
Answer: inactive

Question: Which Potency does the source give for `O=C(Oc1ccccc1)c1cccc(C(=O)Oc2ccccc2)c1` here?
Answer: inactive

Question: Which Potency does the source give for `CCCCCNC(=O)N1CCC(CN(Cc2ccc(Cl)cc2)Cc2ccc([N+](=O)[O-])s2)C1` (configuration not stated) here?
Answer: inactive

Question: Which Potency does the source give for `CC1(C)Cc2c(sc(NC(=S)NC(=O)c3ccccc3)c2C(=O)O)CO1` here?
Answer: inactive

Question: With `C[C@@H](N)c1ccc(C(=O)Nc2ccnc3[nH]ccc23)cc1` as the molecule, how does the Potency read?
Answer: inactive

Question: With `COc1ccnc2c1CCCCC2S(=O)c1nc2ccccc2[nH]1` (configuration not stated) as the molecule, how does the Potency read?
Answer: inactive

Question: Which Potency does the source give for `O=C(O)[C@H](CC(=O)N1C[C@@H]2CCCC[C@H]2C1)Cc1ccccc1` here?
Answer: inactive

Question: Which Potency does the source give for `CN(C)c1ccc2cc(C(=O)N[C@@H](CCCN=C(N)CCl)C(=O)NCc3ccccc3)ccc2c1` here?
Answer: inactive

Question: For `Nc1cc(C(F)(F)F)ccc1S`, which Potency is on record?
Answer: 19.5 µM (active)

Question: For `CN(C)c1ccc(/C=C2\C(=O)Nc3ccccc32)cc1`, which Potency is on record?
Answer: 8.69 µM (active)

Question: Which Potency does the source give for `COc1cc2nc(N3CCN(C(=O)C4CCCO4)CC3)nc(N)c2cc1OC` (configuration not stated) here?
Answer: inactive

Question: For `CC(C)c1ccc2oc3nc(N)c(C(=O)O)cc3c(=O)c2c1`, which Potency is on record?
Answer: 3.46 µM (active)

Question: Which Potency does the source give for `CC(C(=O)O)c1ccc(C(=O)c2ccccc2)s1` (configuration not stated) here?
Answer: inactive

Question: Which Potency does the source give for `CC1(C)OC2=C(C(=O)c3ccccc3C2=O)[C@H](NCc2ccccc2)[C@H]1O` here?
Answer: 3.98 µM (active)

Question: For `CCC(C(=O)O)c1ccc(N2Cc3ccccc3C2=O)cc1` (configuration not stated), which Potency is on record?
Answer: inactive

Question: Which Potency does the source give for `Nc1ncnc2c1ncn2[C@@H]1O[C@@H](CO)[C@H](O)[C@H]1O` here?
Answer: inactive

Question: Which Potency does the source give for `O=C1c2ccccc2C(=O)c2c1ccc(O)c2O` here?
Answer: inactive

Question: With `COc1ccc2nc(NC(=O)Nc3ccccc3)sc2c1` as the molecule, how does the Potency read?
Answer: 7.74 µM (active)

Question: With `CC(O)=C(C#N)C(=O)Nc1ccc(C(F)(F)F)cc1` as the molecule, how does the Potency read?
Answer: 13.8 µM (active)

Question: For `Cc1csc(NC(=O)c2sc3nc4c(c(C(F)(F)F)c3c2N)CCC4)n1`, which Potency is on record?
Answer: 1.95 µM (active)

Question: Which Potency does the source give for `Cc1c(N)c(=O)n(-c2ccccc2)n1C` here?
Answer: inactive

Question: With `O=C(O)c1ccccc1Nc1cccc(C(F)(F)F)c1` as the molecule, how does the Potency read?
Answer: inactive

Question: Which Potency does the source give for `O=C(/C=C/c1ccc(O)cc1)c1ccc(O)cc1O` here?
Answer: inactive

Question: Which Potency does the source give for `CNC(=O)c1ccccc1Sc1ccc2c(/C=C/c3ccccn3)n[nH]c2c1` here?
Answer: 7.74 µM (active)

Question: Which Potency does the source give for `CS(=O)(=O)c1ccc(-c2cn3ccccc3n2)cc1` here?
Answer: 7.74 µM (active)

Question: Which Potency does the source give for `O=C(Nc1ccc([N+](=O)[O-])cc1Cl)c1cc(Cl)ccc1O` here?
Answer: 8.69 µM (active)

Question: Which Potency does the source give for `O=C(O)c1cccc(-c2noc(-c3ccccc3F)n2)c1` here?
Answer: 5.48 µM (active)

Question: For `O=C1NC(=O)C(=Cc2ccc(-c3ccc(F)cc3)o2)S1`, which Potency is on record?
Answer: inactive

Question: With `CCOCCOC(=O)/C=C/c1ccc(OC)cc1` as the molecule, how does the Potency read?
Answer: inactive
